Unmarked numbers belong to inactive results. Active and inactive are the calls of the source.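 Rule for the calls, unless noted: active = mean inhibition above 46.5%, the solvent-only control mean plus 3 SD; inactive = the rest.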
Assays:
[1] = test system: transactivating tegument protein VP16 (Human herpesvirus 1); assay: compounds suppressing VP16-driven luciferase signal – cell-based, luminescence, single concentration, counter-screen for SRC2 inhibitor project (AID 652007; in the data active = inhibition above about 36%); conditions: cell-based VP16 transactivation luciferase reporter, at 8.9 µM, stronger effect = higher value
[2] = target: Nuclear receptor coactivator 2 (Homo sapiens) (UniProt Q15596); assay: inhibition of GAL4-SRC2 driven luciferase expression – cell-based, luminescence, HEK293, triplicate, confirmation (AID 652008); conditions: HEK293 GAL4-SRC2 luciferase reporter, at 8.9 µM, stronger effect = higher value;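 note: 0% = DMSO-treated cells and 100% = Gossypol at 36 µM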
Chain of Nuclear receptor coactivator 2 (Homo sapiens) (Q15596 whole entry, looked up, the tested form may be a part): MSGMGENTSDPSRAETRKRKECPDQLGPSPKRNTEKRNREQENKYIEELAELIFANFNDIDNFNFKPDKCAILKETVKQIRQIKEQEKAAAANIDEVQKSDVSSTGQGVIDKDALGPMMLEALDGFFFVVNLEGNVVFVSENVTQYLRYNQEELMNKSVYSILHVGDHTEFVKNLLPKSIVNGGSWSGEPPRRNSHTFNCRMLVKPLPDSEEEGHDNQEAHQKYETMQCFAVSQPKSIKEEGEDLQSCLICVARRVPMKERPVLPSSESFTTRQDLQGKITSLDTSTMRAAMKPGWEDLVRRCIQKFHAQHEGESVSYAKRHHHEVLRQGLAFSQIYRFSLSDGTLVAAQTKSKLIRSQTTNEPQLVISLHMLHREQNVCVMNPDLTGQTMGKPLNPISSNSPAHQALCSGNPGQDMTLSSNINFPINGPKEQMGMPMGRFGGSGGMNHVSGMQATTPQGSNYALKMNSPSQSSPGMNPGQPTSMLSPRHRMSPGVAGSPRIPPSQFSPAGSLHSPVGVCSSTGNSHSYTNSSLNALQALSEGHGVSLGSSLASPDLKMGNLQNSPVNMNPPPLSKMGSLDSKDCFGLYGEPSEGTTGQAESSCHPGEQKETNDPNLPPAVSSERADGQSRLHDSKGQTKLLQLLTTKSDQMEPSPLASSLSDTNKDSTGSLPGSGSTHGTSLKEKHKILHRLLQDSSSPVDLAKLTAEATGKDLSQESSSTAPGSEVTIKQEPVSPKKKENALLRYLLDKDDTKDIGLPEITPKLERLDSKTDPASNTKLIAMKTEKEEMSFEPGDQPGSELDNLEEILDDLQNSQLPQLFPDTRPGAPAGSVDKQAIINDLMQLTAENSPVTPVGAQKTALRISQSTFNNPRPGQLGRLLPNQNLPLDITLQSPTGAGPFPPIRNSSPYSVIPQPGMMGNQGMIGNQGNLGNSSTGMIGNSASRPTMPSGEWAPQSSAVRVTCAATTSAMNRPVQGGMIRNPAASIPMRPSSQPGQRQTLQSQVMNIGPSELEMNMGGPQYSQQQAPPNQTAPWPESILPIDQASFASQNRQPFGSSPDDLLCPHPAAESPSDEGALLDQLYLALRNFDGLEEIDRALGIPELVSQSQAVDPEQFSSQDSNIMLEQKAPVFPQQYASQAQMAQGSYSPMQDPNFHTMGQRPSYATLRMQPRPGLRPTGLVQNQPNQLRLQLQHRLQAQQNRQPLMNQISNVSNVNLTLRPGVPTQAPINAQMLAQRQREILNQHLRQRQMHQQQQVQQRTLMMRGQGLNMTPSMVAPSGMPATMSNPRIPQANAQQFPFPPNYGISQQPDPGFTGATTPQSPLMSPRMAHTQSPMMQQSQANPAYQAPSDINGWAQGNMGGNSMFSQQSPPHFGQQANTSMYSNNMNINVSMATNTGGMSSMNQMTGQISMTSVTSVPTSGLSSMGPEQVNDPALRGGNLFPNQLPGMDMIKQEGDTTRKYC

SMILES | inhibition [1] | inhibition [2]
COc1ccccc1-c1cc2nc(C)c(CCC(=O)NCc3ccco3)c(C)n2n1 | -5.98% | 17.5%
CC(Oc1ccc(Cl)cc1Cl)C(=O)NCCCn1ccnc1 (stereo not drawn) | -8.12% | -15.5%
CC(Sc1nnc(CN2CCCC2)n1Cc1ccccc1)C(=O)Nc1ccc(F)cc1 (stereo not drawn) | 1.17% | -5.19%
CCC(C)Nc1nc(C)nc2c1oc1ccccc12 (stereo not drawn) | 2.3% | 3.55%
CC(c1ccccc1)N1CCN(C(=O)CCl)CC1 (stereo not drawn) | 17.4% | 43.9%
CCn1c(Cl)c(C=O)s/c1=N\S(=O)(=O)c1ccccc1 | 59.6% (active) | 16%
COc1ccc(C(NC(=O)C2CCN(CCCOc3ccccc3)CC2)c2cccs2)cc1 (stereo not drawn) | -8.07% | 3.49%
Cc1ccc(NC(=O)C2CCN(C(=O)c3ccccc3C)CC2)nc1 | -5.97% | -11.5%
CCc1ccc(/C=C2\SC(=S)N(CCCC(=O)N3CCN(C)CC3)C2=O)cc1 | -9.42% | 11.9%
Cc1cc(Nc2ccccc2)n(C(=O)c2ccc(N)cc2)n1 | -71.3% | 0.44%
Cc1ccc(NC(=O)C2CCN(S(=O)(=O)c3c(C)noc3/C=C/c3ccco3)CC2)nc1 | 11.6% | 22.4%
CCC/C(C#Cc1ccsc1)=C1/c2ccccc2C(=O)N1c1ccccc1 | -8.53% | -18.8%
O=C(Nc1nc2cc3c(cc2s1)OCO3)C1=COCCO1 | 26.7% | 70.3% (active)
Cc1ccc(C(=O)NCc2cccc(C(F)(F)F)c2)cc1S(=O)(=O)N1CCCCC1 | -7.82% | -8.4%
COc1ccc(N(C(=O)CCl)C(C(=O)NCCc2ccccc2)c2cccs2)cc1 (stereo not drawn) | 32.7% | 58.1% (active)
C=CCN=C1NN=C(c2cc(C)n(CCOC)c2C)CS1 | 69.5% (active) | 86% (active)
Cc1cc(C)c2c3c(sc2n1)C(=O)N(c1ccccc1C)CC(=O)N3 | 4.42% | 5.22%

SMILES | inhibition [1] | inhibition [2]
CCCCCCCCN1C(=O)[C@H](CC(=O)NCCCC)C[C@@]2(C(=O)OCC)CCCC=C12 | -14% | -0.38%
O=C(CCc1nnc(-c2ccc(-c3ccccc3)cc2)o1)NCCc1ccccn1 | 14.7% | 54% (active)
O=C(O)c1ccc(Oc2ccc(S(=O)(=O)c3ccc(C(=O)O)c(C(=O)O)c3)cc2)cc1 | -6.88% | -6.84%
S=C(NCc1ccc(Cl)cc1)NC1CCN(Cc2ccccc2)CC1 | -17.5% | 19.2%
COc1cc(/C=N/NC(=O)c2ccc(COc3cc(C)ccc3C(C)C)cc2)cc(OC)c1O | -2.59% | 62.9% (active)
CCOC(=O)CCSc1nc(C(C)(C)C)cc(C(F)(F)F)c1C#N | -14.2% | -27.6%
NC1=NC(=O)/C(=C\c2cccnc2)S1 | -14.6% | 35.6%
COc1cccc(CNc2nc(NCC3CC3)nc3ccsc23)c1OC | -3.78% | 18.8%
CC(C)(C)c1ccc(-c2n[nH]c(=S)n2C2CCCC2)cc1 | 1.72% | 3.48%
O=C(Nc1ncn[nH]1)c1ccc(Cl)c(S(=O)(=O)Nc2ccc(Cl)cc2)c1 | -5.84% | 5.69%
CCOC(=O)CCC(=O)c1c(C)oc2ccc(OC)cc12 | 6.24% | -15%
CCOc1ccccc1N1CCN(C(=O)c2cc(-c3cc(OC)ccc3OC)nc3ccccc23)CC1 | -6.34% | 14.4%
CCCSc1nnc(Sc2nnnn2-c2ccccc2)s1 | 7.33% | 16.8%
N#Cc1c(NC(=O)CCCC(=O)O)sc2c1CCCCC2 | -8.88% | 44%
COc1ccc(CNC(=O)COC(=O)CCCOc2ccc(Cl)cc2Cl)cc1 | 13% | 15.7%
COc1ccc(OC)c(-n2nnnc2SCC(=O)Nc2cc(C)ccc2OC)c1 | -22.1% | 2.63%
C=CCOc1ccccc1CN1CCC(Cc2ccccc2)CC1 | 8.57% | -13.5%

Source: PubChem BioAssay
